Assay outcomes as filed in PubChem.
SENP7 inh: SENP7 protease inhibitors, primary screen, biochemical, luminescence, uHTS. recombinant SENP7, Z-RLRGG-aminoluciferin luminescence, 40 min. 330,000 tested, 1.5% active. inhibition, % at 5 µM. Sentrin-specific protease 7 (Homo sapiens), Q9BQF6;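 active means inhibition above about 50% at the single test dose, limit read from the data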;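 further: plate controls were DMSO with enzyme for no effect and no enzyme buffer wells for full effect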
Target sequence (Q9BQF6 706-1050 limits assumed): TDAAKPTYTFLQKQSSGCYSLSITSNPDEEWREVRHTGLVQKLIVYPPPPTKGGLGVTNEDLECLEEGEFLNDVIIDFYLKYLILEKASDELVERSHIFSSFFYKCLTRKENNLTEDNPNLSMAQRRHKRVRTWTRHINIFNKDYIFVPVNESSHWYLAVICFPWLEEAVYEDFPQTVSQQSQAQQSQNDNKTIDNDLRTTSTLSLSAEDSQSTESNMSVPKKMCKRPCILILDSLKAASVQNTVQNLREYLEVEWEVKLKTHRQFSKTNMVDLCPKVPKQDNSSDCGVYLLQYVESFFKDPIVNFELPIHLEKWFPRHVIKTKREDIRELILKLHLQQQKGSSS
SENP8 block-1: SENP8 protease inhibitors, primary screen, biochemical, luminescence. Sentrin-specific protease 8 (Homo sapiens), Q96LD8. purified SENP8, Z-RLRGG-aminoluciferin cleavage. inhibition, % at 10 µM. 330,000 tested, 1.2% active. AID 2540, 2010; in the data active means inhibition above about 50%
Target sequence (Q96LD8 whole entry, looked up): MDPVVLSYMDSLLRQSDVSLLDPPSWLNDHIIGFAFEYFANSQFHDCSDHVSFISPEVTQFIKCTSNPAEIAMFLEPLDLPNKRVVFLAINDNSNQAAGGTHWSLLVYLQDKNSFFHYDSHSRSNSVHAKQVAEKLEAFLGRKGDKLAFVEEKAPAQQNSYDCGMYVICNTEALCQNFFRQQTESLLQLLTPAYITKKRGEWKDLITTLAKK
SENP6 inh: SENP6 protease inhibitors, primary screen, biochemical, luminescence, uHTS; Sentrin-specific protease 6 (Homo sapiens), Q9GZR1; Recombinant SENP6 catalytic domain, aminoluciferin luminescence; inhibition, % at 10 µM; 330,000 tested, 1.8% active; AID 2599, 2010;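 active means inhibition above about 50% at the single tested dose, limit read from the data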;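 further: plate controls were DMSO wells with enzyme for no effect and DMSO wells lacking enzyme for full effect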
HSP90 inh: HSP90 inhibitors, primary screen, cell lysate, luminescence; Rabbit reticulocyte lysate, luciferase refolding luminescence, 3 h; Heat shock protein HSP 90 (rabbit reticulocyte lysate; luciferase refolding); AID 1789, 2009; inhibition, % at 5.6 µM; 290,000 tested, 0.91% active;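 active means inhibition above the screen-wide mean plus 3 SD, computed separately per campaign, cut at about 16% in these data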;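 further: 0% = DMSO wells and 100% = 60 µM geldanamycin wells; inhibitors lower the luminescence because luciferase stays unfolded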
SENP8 block-2: human SENP8 protease inhibitors, primary screen, biochemical, fluorescence, Nedd8 protein substrate, uHTS; Sentrin-specific protease 8 (Homo sapiens), Q96LD8; recombinant SENP8; inhibition, % at 20 µM; 360,000 tested, 0.64% active; AID 602440, 2012; in the data active means inhibition mostly above about 40%, no sharp cut-off; inactive means mostly below about 27%
An asterisk follows results filed as active; x = no result given. In the library only some 2.7% were active in any assay of this set; here they are far more common.

SMILES	SENP7 inh	SENP8 block-1	SENP6 inh	HSP90 inh	SENP8 block-2
CC(C)(C)c1ccc(OC(=O)Nc2ccc(O)c(C(=O)O)c2)cc1	18	72*	83*	12	-263
Cc1nc(SCC(=O)Nc2nc3ccccc3s2)c(C#N)c(C)c1C	6	0	-4	68*	0
Cc1cc(O)ccc1Nc1nc(-c2cccnc2)cs1	11	-5	20	-1	10
Cc1ccc2c(c1)CCCN2C(=O)C1CCCO1 (stereo not drawn)	-8	-2	-17	0	4
O=c1cc(-c2ccc(O)cc2)oc2c(O)c(O)c(O)c(O)c12	11	24	44	1	71*
COc1c(Br)cc([N+](=O)[O-])c(OC)c1C(=O)NC(=O)Nc1c(Cl)cccc1Cl	-3	-8	-27	0	22
CCc1nc2n[nH]c(N)c2c2c1CSC(C)(C)C2	4	3	5	-1	-14
COC(=O)N(C)c1nc2ccccc2s1	4	-4	-13	2	27
COc1cccc(NC(=O)N2C3CCCC2CC(NC(=O)C2CC2)C3)c1 (stereo not drawn)	7	3	-21	0	5
COc1ccc(S(=O)(=O)Cc2ccc(C(=O)N3CCN(c4ccccn4)CC3)o2)cc1	2	10	3	1	-41
O=C(NCc1ccccc1F)c1ccc2c(c1)OCO2	-6	-11	-4	6	4
Cc1[nH]n(-c2ccccc2)c(=O)c1C=Nc1ccc(S(=O)(=O)Nc2nccs2)cc1	-2	-4	2	2	44*
CCCCn1c(N)c(N(Cc2ccccc2OC)C(=O)C(C)Oc2ccc(F)cc2)c(=O)[nH]c1=O (stereo not drawn)	-4	-4	-10	x	16
CCn1nc(C(=O)OCC(=O)c2cc(C)n(Cc3cccs3)c2C)c2ccccc2c1=O	-5	-7	-10	33*	24
Cc1cccc(C)c1Nc1nc2ccccc2o1	-7	4	-10	-2	20
COc1ccccc1NC(=O)C1=C(C)NC2=C(C(=O)CC(c3ccc(OC)c(OC)c3)C2)C1c1coc2ccccc2c1=O (stereo not drawn)	1	-2	18	16*	-32
CC(C)(C)c1n[nH]c(=S)n(N)c1=O	4	5	7	-5	11
CC1CCc2c(sc3ncn(CC(=O)N=Nc4c(O)[nH]c5ccccc45)c(=O)c23)C1 (stereo not drawn)	11	-8	-12	2	44*
O=C1C2C3C=CC(C3)C2C(=O)N1CNc1ccc(O)cc1 (stereo not drawn)	18	13	72*	x	x
O=C1/C(=C/N(C(=O)c2ccco2)c2ccc(Cl)cc2)Sc2ccccc21	x	x	x	16*	-152
O=C(c1ccc(F)cc1)n1ccc(-c2cnc(-c3ccccc3)s2)n1	85*	32	55*	2	-457
COc1cccc(CN=C2Nc3ccccc3CS2)c1	33	34	48	-4	4
COc1ccccc1N1CCN(/N=C/C(Cl)=C/c2ccccc2)CC1	45	57*	72*	3	14
CNC(=O)Nc1cc(C)nn1C	-3	-13	-8	2	12
COc1cc(C2C3=C(COC3=O)Oc3cc4c(cc32)OCO4)cc(OC)c1OC (stereo not drawn)	x	x	x	x	44*
SMILES	SENP7 inh	SENP8 block-1	SENP6 inh	HSP90 inh	SENP8 block-2
Cc1cccc(/C(N)=N/OC(=O)CCCN2C(=O)c3ccccc3C2=O)c1	1	-6	-31	2	31
Nc1nc(Nc2ccc(Cl)cc2Cl)nc(C(F)(F)F)n1	-5	-14	-7	0	9
O=C(Nc1sc2c(c1C(=O)O)CCCC2)c1ccc(Cl)cc1	37	78*	89*	4	-120
O=C(Cn1c(-c2cncs2)nc2ccccc21)NCc1ccccc1	-9	-1	-11	16*	6
COc1ccc(NC(=O)NCc2ccc3c(c2)OCO3)cc1	3	6	5	-2	16
C/C(=N\Nc1cccc2cccnc12)c1ccc[nH]1	57*	75*	30	8	36
CC(CCc1ccccc1)NC(=O)CNC(=O)N1CC(=O)Nc2ccccc21 (stereo not drawn)	-10	-13	-8	-6	2
Cc1cc(NC(=O)c2cc3cccc([N+](=O)[O-])c3[nH]2)ccc1F	77*	61*	73*	-1	12
Oc1ccc(Br)cc1/C=N/N1CCCCC1	53*	85*	94*	0	15
O=[N+]([O-])c1ccccc1-c1ccc(C(=S)N2CCCC2)o1	12	16	44	6	-4
O=C1/C(=C\c2cc(Cl)c(O)c(Cl)c2)SC(=S)N1Cc1ccccc1	x	x	x	-1	48*
CC1CC1C(=O)Nc1nc2ccc(S(C)(=O)=O)cc2s1 (stereo not drawn)	-10	3	-3	-5	6
CC1=NN(c2nc(-c3ccc(C)cc3)cs2)C(=O)C1N=Nc1cccc(O)c1 (stereo not drawn)	-2	8	-7	3	36*
O=C(CCn1c(=O)oc2ccccc21)NCCN1CCc2ccccc2C1	12	0	-8	-2	11
O=[N+]([O-])c1cc2c(cc1C=Nc1ccccc1)OCO2	12	13	57*	7	-304
CC(Oc1ccc(S(=O)(=O)N2CCCC2)cc1[N+](=O)[O-])C(=O)NC1(C#N)CCCCC1 (stereo not drawn)	-9	-13	-18	x	10
COc1ccc(N=Nc2ccc(N)nc2N)cc1	78*	73*	78*	4	4
COc1ccc(-c2coc3cc(OC)ccc3c2=O)cc1	x	x	x	x	-49
Oc1ccc(/C=N/Nc2nccnc2Cl)c(O)c1	101*	96*	96*	2	-122
COCCOCCn1c(/C=C/c2ccccc2)nc2ccccc21	38	61*	74*	1	-381
O=C(c1cc(-c2ccc(Cl)c(Cl)c2)on1)N1CCCC1	x	x	x	-2	x
O=C(/C=C/Nc1ccccc1F)c1ccc(Br)cc1	x	x	x	-4	-51
Nc1[nH]n(-c2ccccc2)c(=O)c1N=Nc1ccc2c(c1)OCO2	69*	52*	64*	-2	52*
CCc1ccc(NC(=O)Cn2nnc(-c3ccc(C)cc3-n3cnnn3)n2)cc1	-1	-5	-8	0	-5
CC(=O)Nc1ccc(C(=O)Nc2ccc3c(c2)OCCO3)cc1	1	-9	5	-1	11
O=C(c1ccccc1)C1C(=O)c2ccccc2C1=O	12	1	9	2	46*
O=C(CN1CCN(C(=O)c2cccs2)CC1)Nc1ccc(Br)cc1	-6	-9	-10	4	15
COC(=O)c1c(C(=O)OC)c(-c2cccc(F)c2)n2c1CS(=O)C2 (stereo not drawn)	-10	-7	-12	2	9
